Source: PubChem
Vif-A3G inh: qHTS for Inhibitors of Vif-A3G Interactions: qHTS | hit rate 0.076% among 410,000 | HeLa A3G-eYFP + Vif (tagged APOBEC3G with the HIV-1 protein that degrades it), YFP fluorescence, overnight | Potency, µM (top dose mostly 46.1 µM), inactives show at the highest dose activity, negative = active, actives largely listed as inhibitors | AID 602310, 2012 | DNA dC->dU-editing enzyme APOBEC-3G (Homo sapiens), Q9HC16; further: potency means the concentration at half of the fitted maximal effect; on the % scale 0 is the no-effect control and ±100 the full control effect; nearly all actives have a fitted effect of over 60% in size
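HeLa cells stably expressing Vif and C-terminally eYFP-tagged A3G, seeded overnight at 37 deg C, then exposed to compound by pintool overnight at 37 deg C. Rise in yellow fluorescence (Ex 488/Em 500-530, Acumen) marks blocked Vif-driven A3G degradation.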
TrxR1 inh: qHTS Assay for Inhibitors of Mammalian Selenoprotein Thioredoxin Reductase 1 (TrxR1): qHTS | Thioredoxin reductase 1, cytoplasmic (Rattus norvegicus), O89049 | hit rate 1% among 390,000 | recombinant rTrxR1, NADPH fluorescence consumption, selenite substrate | Potency, µM (doses to about 114 µM), for inactives: at the top dose activity change, negative = inhibition, actives largely listed as inhibitors | AID 588453, 2011; further: potency means the concentration at half of the fitted maximal effect; on the % scale 0 is the no-effect control and ±100 the full control effect; nearly all actives have a fitted effect of over 65% in size
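Rat TrxR1 (90 nM in the dispensed reagent) was pre-reduced with 400 uM NADPH for 5 min at room temperature, then incubated with compound for 15 min. After 400 uM selenite was added, NADPH fluorescence (Ex 340/Em 450 nm) was followed for 8 min.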
Vif-APOBEC3F blk: qHTS for Inhibitors of Vif-A3F Interactions: qHTS; HeLa A3F-eYFP + Vif (tagged APOBEC3F with the HIV-1 protein that degrades it), YFP fluorescence increase; Potency, µM (titrated, usually from 46.1 µM), for the others: top-dose activity, negative = active; hit rate 0.2% among 390,000; further: potency means the concentration at half of the fitted maximal effect; % of control where 0% means no effect; nearly all actives have a fitted effect of over 65% in size
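HeLa cells stably expressing A3F-eYFP plus Vif, plated and incubated overnight at 37 deg C, then exposed to compounds overnight at 37 deg C. Blocked degradation read as raised yellow fluorescence (Ex 488/Em 500-530).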
TrxR1 substrate: qHTS Assay for Substrates of Mammalian Selenoprotein Thioredoxin Reductase 1 (TrxR1): qHTS. purified TrxR1 substrate turnover, NADPH consumption readout. Potency, µM (doses to about 114 µM), for the others: at the highest dose activity change, negative = substrate turnover. hit rate 0.01% among 390,000. AID 588456, 2011; further: potency means the concentration at half of the fitted maximal effect; on the % scale 0 is the no-effect control and ±100 the full control effect; nearly all actives have a fitted effect of over 50% in size
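Rat TrxR1, dispensed at 90 nM, was prereduced with 400 uM NADPH (final) for 5 min at ~22 deg C, then incubated with compound 15 min before 400 uM selenite. A first-read NADPH fluorescence drop versus no-compound background flagged substrates.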
VDR inh: Inhibitors of the vitamin D receptor (VDR): qHTS | Vitamin D3 receptor (Homo sapiens), P11473 | VDR-SRC2-3 peptide fluorescence polarization, 2 h | Potency, µM, for the others: max response, negative = inhibition, hits mostly inhibitors | hit rate 0.93% among 400,000 | AID 504847, 2011; further: potency means the concentration at half of the fitted maximal effect; on the % scale 0 is the no-effect control and ±100 the full control effect
Target sequence (P11473 whole entry, looked up): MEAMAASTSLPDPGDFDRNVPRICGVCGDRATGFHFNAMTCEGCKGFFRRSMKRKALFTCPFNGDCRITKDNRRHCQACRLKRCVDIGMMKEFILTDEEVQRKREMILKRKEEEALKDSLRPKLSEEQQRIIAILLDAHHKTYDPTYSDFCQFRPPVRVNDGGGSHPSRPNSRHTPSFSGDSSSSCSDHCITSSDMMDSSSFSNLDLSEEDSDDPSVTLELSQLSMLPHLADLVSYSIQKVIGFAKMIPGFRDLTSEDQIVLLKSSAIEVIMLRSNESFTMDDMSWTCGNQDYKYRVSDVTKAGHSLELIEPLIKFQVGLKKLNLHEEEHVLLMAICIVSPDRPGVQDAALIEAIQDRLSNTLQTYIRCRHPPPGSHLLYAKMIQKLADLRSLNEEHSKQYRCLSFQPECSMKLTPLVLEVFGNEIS
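Fluorescence polarization assay of small-molecule disruption of VDR binding to coregulator peptide SRC2-3. Compounds and controls pin-transferred, then read after 2 h incubation at ambient room temperature.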
USP1-UAF1 confirm: Inhibitors of USP1/UAF1: Hit Validation in Primary Assay; shares compounds with VDR inh; Ub-Rhodamine cleavage, fluorescence kinetic read; Potency, µM (top dose mostly 114 µM), for the others: at the highest dose activity change, negative = inhibition, actives largely listed as inhibitors; hit rate 50% among 50; AID 540327, 2011
VDR confirm: qHTS for Inhibitors of the vitamin D receptor (VDR): Hit Validation in Primary Screen; AID 602199, 2012; hit rate 89% among 840; Potency, µM, usual class: inhibitors; VDR-coactivator inhibition assay, qHTS confirmation; shares compounds with VDR inh; further: potency means the concentration at half of the fitted maximal effect
VDR FP: qHTS for Inhibitors of the vitamin D receptor (VDR): Hit Validation using a Fluorescein Assay; VDR-coactivator binding, fluorescein fluorescence polarization; Potency, µM (doses to about 57.1 µM), for the others: top-dose activity change, negative = inhibition, most hits filed as inhibitors; hit rate 48% among 840; shares compounds with VDR inh; AID 602200, 2012; further: potency means the concentration at half of the fitted maximal effect
VDR bla: qHTS for Inhibitors of the vitamin D receptor (VDR): Hit Validation using a Beta-Lactamase Assay. hit rate 23% among 840. Potency, µM (highest dose often 46.1 µM), for inactives: at the top dose activity change, negative = inhibition, most hits filed as inhibitors. VDR beta-lactamase reporter cells, FRET ratio; cells co-treated with VDR agonist LG190178. shares compounds with VDR inh; further: potency means the concentration at half of the fitted maximal effect; on the % scale 0 is the no-effect control and ±100 the full control effect
VDR viability: qHTS for Inhibitors of the vitamin D receptor (VDR): Hit Validation using a Cytotoxicity Assay | shares compounds with VDR inh | cytotoxicity counter-screen, cell viability, qHTS | Potency, µM (titrated, usually from 48.3 µM), inactives show top-dose activity change, negative = cytotoxicity, actives largely listed as cytotoxic | hit rate 18% among 840 | AID 602204, 2012;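 further: potency means the concentration at half of the fitted maximal effect; plate controls were DMSO for no effect and high-concentration cycloheximide for full effect; nearly all actives have a fitted effect of over 75% in size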
Active calls of the source: *; ? = inconclusive; / = not tested or not shown; [ ] = remark or other dose. Compounds with a hit are over-represented: about 1.8% of the library has one in this group of screens. The call rests on the fitted dose curve; in most records, active means well fitted curve in the direction sought with a large enough effect; inconclusive means small, poorly fitted or top-dose-only effect, or another doubt; inactive means no such curve, though single readings can be large; an effect the other way counts as inactive or inconclusive.

SMILES	Vif-A3G inh	TrxR1 inh	Vif-APOBEC3F blk	TrxR1 substrate	VDR inh	VDR confirm	VDR FP	VDR bla	VDR viability	others
CSCC[C@H](NC(=O)[C@H](CO)NC(=O)[C@H](Cc1ccc(O)cc1)NC(=O)[C@@H](N)CO)C(=O)N[C@@H](CCC(=O)O)C(=O)N[C@@H](Cc1cnc[nH]1)C(=O)N[C@@H](Cc1ccccc1)C(=O)N[C@@H](CCCNC(=N)N)C(=O)N[C@@H](Cc1c[nH]c2ccccc12)C(=O)NCC(=O)N[C@@H](CCCCN)C(=O)N1CCC[C@H]1C(=O)N[C@H](C(=O)NCC(=O)N[C@@H](CCCCN)C(=O)N[C@@H](CCCCN)C(=O)N[C@@H](CCCNC(=N)N)C(=O)N[C@@H](CCCNC(=N)N)C(=O)N1CCC[C@H]1C(=O)N[C@H](C(=O)N[C@@H](CCCCN)C(=O)N[C@H](C(=O)N[C@@H](Cc1ccc(O)cc1)C(=O)N1CCC[C@H]1C(=O)N[C@@H](CC(N)=O)C(=O)NCC(=O)N[C@@H](C)C(=O)N[C@@H](CCC(=O)O)C(=O)N[C@@H](CC(=O)O)C(=O)N[C@@H](CCC(=O)O)C(=O)N[C@@H](CO)C(=O)N[C@@H](C)C(=O)N[C@@H](CCC(=O)O)C(=O)N[C@@H](C)C(=O)N[C@@H](Cc1ccccc1)C(=O)N1CCC[C@H]1C(=O)N[C@@H](CC(C)C)C(=O)N[C@@H](CCC(=O)O)C(=O)N[C@@H](Cc1ccccc1)C(=O)O)C(C)C)C(C)C)C(C)C	/	/	/	/	-3%	/	/	/	/
O=C(Nc1cc(S(=O)(=O)N2CCOCC2)ccc1N1CCCC1)c1ccc2c(c1)S(=O)(=O)c1ccccc1C2=O	7%	14%[57.1 µM]	-8%	6%[57.1 µM]	45µM*	8.4*	3.5µM*	27%	-5%
CCOC(=O)C1=C(Cc2ccc(F)cc2)C(=O)c2ccccc2C1=O	?	6.3µM*	25µM*	-22%	4.5µM*	5.3*	?	-9%	-18%
O=C(O)c1ccc(S(=O)(=O)c2ccc([N+](=O)[O-])cc2[N+](=O)[O-])cc1	-1%	?	15%	-4%	22µM*	11*	?	15%	-14%
CCC(=O)NC1=C(Cl)C(=O)C(NC(=O)CC)=C(Cl)C1=O	-29%	?	-1%	-11%[57.1 µM]	14µM*	6.7*	5µM*	15µM*	13µM*
COCCN(CC(=O)NC1CCCCC1)C(=O)/C=C/C(=O)c1ccc(OC)cc1O	?	2µM*	-1%	9%[57.1 µM]	16µM*	9.5*	?	21µM*	?
COc1ccc(Br)cc1C1NC(c2ccc3c(c2)OCO3)=CC(c2cc(Cl)ccc2O)N1 (centres undefined)	-13%	?	/	-5%	50µM*	?	?	?	-19%
O=C(COC(=O)c1cc(Cl)ccc1[N+](=O)[O-])NC1CC1	-13%	13%	-4%	4%	2%	/	/	/	/
O=[N+]([O-])c1ccc(C[n+]2cccc3ccccc32)cc1	-1%	22%[57.1 µM]	3%	10%[57.1 µM]	-13%	/	/	/	/
Cc1ccc(CC(=O)NO)cc1	/	18%	/	6%	/	/	/	/	/
O=C(CCS(=O)(=O)c1nc(-c2cccs2)cc(C(F)(F)F)n1)Nc1ccc(F)c(Cl)c1	-24%	?	0%	18%[2.29 µM]	22µM*	3.2*	3.5µM*	?	?
Cc1ccc(S(=O)(=O)N(C)CCN(C)S(=O)(=O)c2ccc(C)cc2)cc1	1%	14%	1%	-7%[57.1 µM]	11%	/	/	/	/
Cc1cc(=O)cc2oc3cc(N)c(-c4c(C)cc(O)cc4O)c(C)c3nc1-2	/	/	/	/	?	/	/	/	/	USP1-UAF1 confirm=47µM*
CCOC(=O)c1c(C)oc2c1c1c(c3ccccc32)OCN(Cc2cccnc2)C1	-14%	1.4µM*	-8%	2%	?	11*	7.9µM*	4%	?
O=C(c1ccco1)N(Cc1cccc(F)c1)C1CCS(=O)(=O)C1 (centres undefined)	4%	2%	-4%	0%	2%	/	/	/	/
CS(=O)(=O)c1ccc(-n2nnc3ccccc32)c([N+](=O)[O-])c1	0%	27%	1%	2%	-1%	/	/	/	/
Cc1ccc(C(C2=C(O)CC(C)(C)CC2=O)C2C(=O)CC(C)(C)CC2=O)s1 (centres undefined)	-11%	10µM*	-7%	6%	50µM*	11*	7.9µM*	22%	?
O=C(/C=C/c1ccccc1F)c1cccc([N+](=O)[O-])c1	-17%	?	0%	-1%	13µM*	2.5*	1.6µM*	26µM*	0%
CCOC(=O)N1CCN(CCC(=O)c2ccc(Cl)cc2)CC1	-16%	?	-10%	18%[57.1 µM]	35µM*	12*	11µM*	?	?
Cc1ccc(C(=O)NCCc2ccc(Cl)cc2)cc1-n1c(C)nc2cccnc21	3%	28%	0%	11%	15%	/	/	/	/
Nc1ccnc2c1ncn2[C@@H]1O[C@H](CO)[C@@H](O)[C@H]1O	/	/	/	/	-2%	/	/	/	/
CCOc1nc(C#N)nc(N2CCOCC2)n1	-2%	-26%	/	0%	-24%	/	/	/	/
CC(=O)Oc1cccc(/C=c2\sc3nc(-c4ccco4)nn3c2=O)c1	-2%	?	0%	0%	?	11*	?	0%	18%
Cc1ccccc1NC(=O)C1CCN(S(=O)(=O)c2c(C)noc2/C=C/c2ccco2)CC1	-3%	-22%	-1%	-11%	-24%	/	/	/	/
CCN(C(=O)COC(=O)/C=C/c1ccc(OC)c(OC)c1)c1c(N)n(Cc2ccccc2)c(=O)[nH]c1=O	-6%	-4%	-3%	2%	15%	/	/	/	/
COc1ccc(Cn2nnnc2C(c2ccccn2)N2CCN(c3ccc(O)cc3)CC2)cc1 (centres undefined)	3%	4%	/	-2%	-4%	/	/	/	/
COc1ccc(N2C(=O)C(Cl)=C(Oc3cccc(OC)c3)C2=O)cc1	-5%	0.45µM*	14%	-14%[57.1 µM]	28µM*	3.2*	2.8µM*	5.8µM*	12µM*
COc1ccc(C(OCCN2CCC[C@H](C(=O)O)C2)(c2ccc(OC)cc2)c2ccc(OC)cc2)cc1	/	/	/	/	-13%	/	/	/	/
O=C(Oc1csc(=S)n1C(=O)c1ccccc1)c1ccccc1	0%	?	-3%	-23%	?	?	8.9µM*	-5%	14%
